# High-throughput results (PubChem BioAssay)
# PGK inhibitor: blocks T. brucei phosphoglycerate kinase; PGK/GAPDH coupled, Kinase-Glo luminescence, 60 min; AID 602233; hit rate 0.043% among 380,000; Potency, µM (series often up to 57.5 µM), inactives show top-dose activity change, negative = inhibition, actives largely listed as inhibitors; P07378; also: potency is read from the fitted curve at half-maximal effect; % is scaled to controls: 0 for no effect and ±100 for the full control effect; nearly all actives have a fitted effect of over 60% in size
#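 Recombinant glycosomal PGK reaction used 1,3-bisphosphoglycerate generated in-well by GAPDH (100nM final) in 100mM TEA pH 7.6, 5mM MgCl2, 0.01% Tween-20. After 60 minutes at room temperature, ATP was read by Kinase-Glo Plus luminescence end-point.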
# WRN helicase inh: WRN helicase (human) inhibition; Q14191; hit rate 0.46% among 360,000; Potency, µM (titrated, usually from 114 µM), inactives show at the highest dose activity change, negative = inhibition, hits mostly inhibitors; WRN helicase unwinding, fluorescent forked duplex, kinetic; also: potency is read from the fitted curve at half-maximal effect; % is scaled to controls: 0 for no effect and ±100 for the full control effect; nearly all actives have a fitted effect of over 55% in size
#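 Fluorescence dequenching readout, ex 525 nm/em 598 nm, kinetic mode: forked duplex DNA (100 nM final) with adjacent fluorophore and quencher unwound by WRN (20 nM final) with 2 mM ATP. Compound preincubation 15 min, room temperature.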
# Pin1 inhibitor: inhibitors of human Pin1. Q13526. Pin1 FP peptide displacement, HiFluor488, 10 min. Potency, µM (top dose mostly 115 µM), without a hit: at the top dose activity, negative = inhibition, usual class: inhibitors. hit rate 0.009% among 390,000. AID 504891; active = well fitted inhibition curve with a large enough effect in the polarisation, with a control signal flat, not every such curve was filed as active; inconclusive = small, poorly fitted or top-dose-only effect, or effect the other way, or a change in a side signal; inactive = no such curve, though single readings can be large or run the other way; the % refers to the polarisation; also: potency is read from the fitted curve at half-maximal effect; % is scaled to controls: 0 for no effect and ±100 for the full control effect
# Target sequence (Q13526 whole entry, looked up): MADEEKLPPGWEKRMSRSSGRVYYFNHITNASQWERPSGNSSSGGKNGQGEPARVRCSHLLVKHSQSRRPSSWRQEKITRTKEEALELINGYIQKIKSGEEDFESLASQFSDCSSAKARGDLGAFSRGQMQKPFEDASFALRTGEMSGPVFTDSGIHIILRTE
# GRP78 ERSR act: induces the endoplasmic reticulum stress response in human glioma cells | U87-MG GRP78 promoter luciferase reporter, 16 h | Potency, µM, for the others: at the top dose activation, hits mostly activators | hit rate 0.02% among 420,000 | AID 602332; also: potency is read from the fitted curve at half-maximal effect; series mostly up to about 76 µM; % of control where 0% means no effect; nearly all actives have a fitted effect of over 35% in size
#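 ERSR induction read as luciferase luminescence (Bright-Glo, 10 min at room temperature) in stably transfected human U87-MG glioma cells exposed to compounds for 16 h, using GRP78 as sensor.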
# FEN1 inh: human FEN1 inhibition. Recombinant FEN1 flap cleavage, fluorescence, 15 min. hit rate 0.35% among 390,000. Potency, µM (titrated, usually from 114 µM), for inactives: top-dose activity change, negative = inhibition, actives largely listed as inhibitors. P39748; also: potency is read from the fitted curve at half-maximal effect; % is scaled to controls: 0 for no effect and ±100 for the full control effect; nearly all actives have a fitted effect of over 65% in size
# Target sequence (P39748 whole entry, looked up): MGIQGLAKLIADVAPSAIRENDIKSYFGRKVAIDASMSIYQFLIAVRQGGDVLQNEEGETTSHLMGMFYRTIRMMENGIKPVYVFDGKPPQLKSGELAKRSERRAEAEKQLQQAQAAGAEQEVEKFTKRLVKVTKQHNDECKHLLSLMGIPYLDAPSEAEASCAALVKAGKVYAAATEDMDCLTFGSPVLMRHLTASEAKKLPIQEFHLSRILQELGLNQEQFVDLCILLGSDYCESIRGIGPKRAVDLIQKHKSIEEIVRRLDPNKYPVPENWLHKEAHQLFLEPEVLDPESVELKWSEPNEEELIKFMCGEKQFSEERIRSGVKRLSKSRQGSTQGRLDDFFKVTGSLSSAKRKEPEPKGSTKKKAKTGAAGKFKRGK
#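 Nuclease activity of 10 nM FEN1 was measured after 15 min of room-temperature exposure to titrated compounds, by adding 50 nM flap substrate and reading plates at 0 and 15 min.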
# PI5P4K alpha inh: blocks human PI5P4K alpha kinase activity; P48426; PI5P4Kalpha enzyme, ADP-Glo luminescence, 60 min; active compounds read low; max response, %; hit rate 1.2% among 330,000; AID 652105; active = max response of -50% or lower; inconclusive = between -30% and -50%; inactive = -30% or higher; also: value at the top dose of about 77 µM; % is scaled to controls: 0 for no effect and ±100 for the full control effect
#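 PI5P4Kalpha ADP-Glo assay; 5 microM ATP final; 60 min RT reaction; HEPES pH 7.4/EGTA/CHAPS, 5% DMSO; controls lacking substrate or enzyme; luminescent end-point.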
# Numbers without * were called inactive; i = inactive; u = inconclusive; x = no result shown; [ ] = dose if it differs, or a comment. Rows were chosen to be rich in hits. Some 1.3% of all compounds tested hit in one or more screens of this group. Unless noted, calls follow the shape of the dose curve; as a rule, active = well fitted curve in the direction sought with a large enough effect; inconclusive = small, poorly fitted or top-dose-only effect, or another doubt; inactive = no such curve, though single readings can be large; an effect the other way counts as inactive or inconclusive.
SMILES,PGK inhibitor,WRN helicase inh,Pin1 inhibitor,GRP78 ERSR act,FEN1 inh,PI5P4K alpha inh
O=C1Nc2ccccc2SC1c1ccccc1 (stereo not given),i,0%,-2%,-2%,16%,4
Cc1ccc(S(=O)(=O)NN2C(=O)/C(=C/c3ccc(C(=O)O)cc3)SC2=S)cc1,-1%,-35%,u,-5%,50µM*,-57*
Cc1ccc(N=C2NC(=O)/C(=C\c3ccco3)S2)cc1,-4%,u,1%,1%,-5%,-57*
Cc1cccc(C(=O)NC(=S)NNC(=O)c2ccc(Cl)cc2)c1,-1%,-8%,0%,35µM*,3%,-1
Cc1ccc(C(=O)NCCc2nnc3n2CCN(C(=O)c2ccnc(Cl)c2)CC3)cc1,x,x,x,-5%,x,x
CCN1CCCC1CNC(=O)c1cnn(-c2nccc(-c3cc(OC)ccc3OC)n2)c1C (stereo not given),x,x,x,-6%,x,x
Cc1ccc2ccc(C(Nc3ccccn3)c3ccccc3)c(O)c2n1 (stereo not given),6%,-4%,68%,-3%,-23%,-14
COc1ccccc1CN1CCC2(CCC(CNC(=O)c3ccccc3N(C)C)O2)CC1 (stereo not given),x,x,x,-4%,x,x
COc1cccc(CN2CCC(n3cc(C(=O)N4CCCCC4)nn3)CC2)c1OC,x,x,x,-1%,x,x
CC(C)/C=C1\CC/C(=C\c2ccc(N(C)C)cc2)C1=O,i,-32%,u,4%,-11%,5
CC1=C(C(=O)OCc2ccccc2)C(c2ccc(C#N)cc2)NC(=O)N1CCCC(=O)O (stereo not given),i,-10%,-6%,-4%,2%,-90*
O=C1c2ccccc2C(=O)N1/N=C/c1ccc(O)c(O)c1O,-15%,8.9µM*,x,2%,11µM*,-55*
CS(=O)(=O)Nc1cccc(-c2cn3c(n2)SCC3)c1,3%,-11%,x,-4%,20µM*,-3
O=C(Nc1cccc(Cl)c1)OCC#CCCl,x,x,x,-1%,x,x
Cc1ccccc1NC(=O)C(Cl)=C(Cl)Cl,-1%,-6%,4%,35µM*,-11%,1
COc1ccc(-n2c(CNC(=O)c3cccc4ccccc34)nnc2SC)cc1,x,x,x,-2%,x,x
COc1ccc(OCCC(=O)OCC(=O)NCc2ccco2)cc1,u,u,u,-2%,1%,u
COc1ccc(CN2CCC3(CCC(CNC(=O)c4ccco4)O3)CC2)c(OC)c1C (stereo not given),x,x,x,-4%,x,x
COc1cccc(NS(=O)(=O)c2ccc3c(c2)CCC(=O)N3)c1,x,x,-1%,x,x,x
C/C(N)=C(/C#N)C(=O)CSc1nc2ccccc2c(=O)n1Cc1ccc(F)cc1,-29%,-17%[11.6 µM],24%,-1%,u,-58*
Cc1ccccc1/C=N/Nc1ccnc2cc(Cl)ccc12,i,-17%,-1%,-12%,-15%,-75*
Cc1cc(CNC(=O)c2cnn(-c3nccc(-c4cc(C)sc4C)n3)c2C2CC2)on1,x,x,x,7%,x,x
O=C(CNC(=O)c1ccccc1)OC(C(=O)Nc1ccc2c(c1)OCO2)c1ccccc1 (stereo not given),x,x,1%,x,x,x
N#CCC(=O)Nc1sc2c(c1C(N)=O)CCCC2,0%,-25%,26%,-2%,-17%,-26
COC/C=C/C1=CC2=CC(=O)C(C)(OC(=O)c3cnc4ccccc4n3)C(=O)C2=CN1c1ccccc1 (stereo not given),7%,-19%[57.1 µM],u,-1%,-12%,-69*
SMILES,PGK inhibitor,WRN helicase inh,Pin1 inhibitor,GRP78 ERSR act,FEN1 inh,PI5P4K alpha inh
Cc1nc(C)n(CC(=O)NCC2Cc3cc(-c4ccsc4)cc(Cl)c3O2)n1 (stereo not given),x,x,x,-1%,x,x
COc1ccc(C2Nc3ccccc3C(=O)N2CCc2ccccc2)cc1COc1ccc(NC(C)=O)cc1 (stereo not given),x,x,-3%,x,x,x
O=C1NN(c2ccccc2)C(=O)/C1=C\c1ccc(-c2cc([N+](=O)[O-])ccc2O)o1,u,-20%[11.6 µM],x,-2%,u,-69*
CCC1=NN2C(=N)/C(=C\c3ccc(SCc4ccco4)o3)C(=O)N=C2S1,-13%,50µM*,69%,-2%,-29%,-52*
Cc1cccc[n+]1C1C(c2ccccc2)C(C#N)=C(C(=C=[N-])C#N)NC1(O)C1CC1 (stereo not given),-15%,u,u,-1%,-24%,-74*
O=C(N/N=C/c1ccco1)C1CC1c1ccccc1 (stereo not given),-16%,-32%,7%,-2%,-4%,-50*
Cc1nnc(N=c2ssnc2Cl)o1,2%,0%,-15%,-3%,u,-101*
NC(N)=NCCC[C@H](NC(=O)CNC(=O)c1ccccc1)C(=O)Nc1cc(C(F)(F)F)ccc1Cl,x,x,3%,x,x,x
Oc1c(CN2CCc3ccccc3C2)cc(Cl)c2cccnc12,-7%,3%,-13%,-4%,40µM*,-15
COc1ccc(/C=C2/C(=O)ON=C2c2ccccc2)cc1OC,-3%,u,-3%,-15%,-8%,-59*
O=[N+]([O-])c1cc(Br)cc(C=Nc2ccc3c(c2)OCO3)c1O,-11%,-28%,-8%,2%,u,-51*
C/C=C/C=C\C(=O)Nc1cccc(C2=NOC3(C2)C[C@@H](C(N)=O)N(C(=O)c2cc([N+](=O)[O-])cc([N+](=O)[O-])c2C)C3)c1 (stereo not given in full),-3%,-8%,u,-2%,9%,-71*
CC1=C([N+](=O)[O-])C(c2ccc(Cl)cc2)NC(=O)N1C (stereo not given),-7%,71µM*,8%,-2%,-13%,u
Cc1cccc(Nc2nc(NCc3ccco3)nc(N)c2[N+](=O)[O-])c1,-8%,-4%,1%,-1%,17%,7
O=C(c1ccc(N2CCC(NCCCn3ncc4ccccc43)CC2)cc1)N1CCc2ccccc2C1,x,x,x,-2%,x,x
CN(Cc1ccccc1)c1ccc(/C=C/c2nc3ccccc3s2)cc1,x,x,x,-7%,35µM*,x
CC(C)CCNC(=O)NC(=O)COC(=O)/C=C/c1cc(Br)ccc1F,-3%,u,-3%,4%,3%,-62*
CC(CSC(=O)c1ccccc1)C(=O)N1CC(Sc2ccccc2)CC1C(=O)O (stereo not given),x,x,x,-3%,x,x
